High-throughput results from PubChem.
HT1080-NT tox: kills 2HG-producing HT-1080-NT fibrosarcoma cells | hit rate 1.6% among 360,000 | Potency, µM (highest dose often 46.1 µM), for inactives: at the highest dose activity, negative = less viability, hits mostly cytotoxic | HT-1080-NT fibrosarcoma viability, CellTiter-Glo ATP luminescence, 48 h;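 further: NT is the 2HG producing partner of a matched IDH1 knockdown line; potency means the concentration at half of the fitted maximal effect; 0% = DMSO-treated cells and -100% = media-only wells without cells; nearly all actives have a fitted effect of over 55% in size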
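HT-1080-NT; 750 cells/well; 5% FBS RPMI; 48 h compound, 37 degrees C; CellTiter-Glo luminescence; curve fitting and curve-class assignment.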
DT40 TDP1 CPT: DT40-hTDP1 cell growth loss with CPT; chicken DT40 Tdp1-/-;hTDP1 cells + 20 nM CPT, ATP luminescence, 48 h; Potency, µM (doses to about 46.2 µM), for the others: at the top dose activity change, negative = growth inhibition, hits mostly inhibitors; hit rate 12% among 420,000; AID 686979; further: potency means the concentration at half of the fitted maximal effect; nearly all actives have a fitted effect of over 55% in size
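Chicken DT40 Tdp1-/- cells complemented with human TDP1, 400 cells/well, exposed to compounds plus 20 nM camptothecin for at least 48 h at 37 C; viability read as ATP content by CellTiter-Glo luminescence.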
TDP1 cell noCPT: qHTS for Inhibitors of human tyrosyl-DNA phosphodiesterase 1 (TDP1): qHTS in cells in absence of CPT; hit rate 15% among 420,000; AID 686978, 2013; Potency, µM (top dose mostly 46.2 µM), without a hit: at the top dose activity change, negative = growth inhibition, most hits filed as inhibitors; DT40 Tdp1-/- hTDP1 cells, no CPT, ATP luminescence, 48 h; further: potency means the concentration at half of the fitted maximal effect; nearly all actives have a fitted effect of over 55% in size
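Readout: luminescence from CellTiter-Glo after 30 min in the dark at RT. Cells: DT40 Tdp1-/- with stable hTDP1, 400/well. Exposure: compounds alone, ≥48 hr, 37 °C.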
IL1B secr inh: blocks inflammasome-driven IL-1 beta release | hit rate 4.7% among 360,000 | AID 743279 | THP-1 LPS/ATP IL-1B secretion, AlphaLISA, 16 h; stronger effect = lower value | activity change, % at 57.5 µM; in the data active means activity change below about -50%; inconclusive means mostly about -30% to -49%
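Secreted IL-1B measured by AlphaLISA bead assay after 16 h compound exposure of THP-1 cells; compounds (final up to 57.5 uM) added 1 h before LPS (250 ng/mL) and ATP (1.25 mM) stimulation; lower signal means less secretion.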
HT1080 IDH1KD tx: kills HT-1080 cells with IDH1 knockdown | HT-1080 IDH1 knockdown viability, ATP luminescence, 48 h | Potency, µM (top dose mostly 46.1 µM), without a hit: at the highest dose activity, negative = toxicity, actives largely listed as cytotoxic | hit rate 2% among 360,000;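 further: potency means the concentration at half of the fitted maximal effect; 0% = DMSO wells and -100% = cell-free medium wells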
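Knockdown cells (IDH1KD HT-1080) received compounds 2 h after plating at 750 cells/well and were kept 48 h at 37 °C in 5% FBS RPMI. A CellTiter-Glo luminescence read gave % activity for curve fitting.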
uPA generation: inhibitors of cell surface uPA generation. cell surface uPA generation assay, qHTS. Potency, µM (doses to about 38.3 µM), inactives show at the highest dose activity change, negative = inhibition, most hits filed as inhibitors. hit rate 0.31% among 330,000; active means well fitted inhibition curve with a large enough effect; inconclusive means small, poorly fitted or top-dose-only effect; inactive means no such curve, though single readings can be large or run the other way; tested in mouse RAW 264.7 cells; further: potency means the concentration at half of the fitted maximal effect; nearly all actives have a fitted effect of over 55% in size
An asterisk follows results filed as active; ? = inconclusive; . = not tested or not shown; [ ] = remark or other dose. Compounds with a hit are over-represented: about 19% of the library has one in this group of screens. Unless noted, the call rests on the fitted dose curve; in most records, active means well fitted curve in the direction sought with a large enough effect; inconclusive means small, poorly fitted or top-dose-only effect, or another doubt; inactive means no such curve, though single readings can be large; an effect the other way counts as inactive or inconclusive. Unless noted, on the % scale 0 is the no-effect control and ±100 the full control effect.

SMILES	HT1080-NT tox	DT40 TDP1 CPT	TDP1 cell noCPT	IL1B secr inh	HT1080 IDH1KD tx	uPA generation
Cn1cc(S(=O)(=O)Nc2ccc(F)c(Cl)c2)c(=O)n(C)c1=O	2%	-3%	5%	14	5%	?
CCc1cccc(CC)c1NC(=O)c1ccc2c(c1)CCN2S(=O)(=O)c1ccccc1	.	0%	0%	.	.	.
CCn1c(O)c(N=NC(=S)NCC2CCCO2)c2ccccc21 (centres undefined)	-18%	13µM*	9.2µM*	34	-12%	?
O=C(N/N=C/c1c(F)c(F)c(F)c(F)c1F)c1cc(-c2ccccc2)nc2ccccc12	3%	?	-29%	-7	3%	5%
COc1ccccc1OCc1ccc(C(=O)N2CCCCC2)o1	0%	2%	0%	-3	8%	-1%
OC(CNCCc1ccc(C(F)(F)F)cc1)COC(c1ccccc1)c1ccccc1 (centres undefined)	?	18µM*	?	-69*	?	?
CC(=O)c1cc(CN2CCC(C(=O)Nc3ccc(-n4nc(C)cc4C)cc3)CC2)cs1	1%	?	?	4	-9%	-2%
Cc1ccc(C)c(N(C)C(=O)C2CCN(S(=O)(=O)c3cccc4nsnc34)CC2)c1	.	16µM*	13µM*	.	.	.
CC[C@]12C(=O)N(C)C[C@H]([C@@H]3C(=O)N(C)C(=O)[C@@H]31)N2C(=O)c1ccc(C(C)(C)C)cc1	21%	-19%	-9%	-12	11%	-7%
CCS(=O)(=O)c1ccc(N=Nc2ccc(O)c3ncccc23)c(OC)c1	1.5µM*	1.8µM*	1.3µM*	111	5.2µM*	-17%
C=CCN1C(=O)C2(OCCCO2)c2cc(Cl)ccc21	-3%	-15%	3%	-1	-8%	20%
COCCOC(=O)c1c(NC(=O)COC(=O)Cc2cccc(OC)c2)sc(C(N)=O)c1C	0%	-16%	-6%	22	-12%	11%
Cc1c(C(=O)O)[nH]c2c1C(=O)CC(c1ccc(C(C)(C)C)cc1)C2 (centres undefined)	17%	3%	22%	12	16%	-1%
COc1ccc(CC(=O)Nc2ccc3nc(Nc4cccc(Cl)c4)cc(C)c3c2)cc1OC	.	18µM*	16µM*	.	.	.
Oc1ccc(Nc2nc(NCC3CCCO3)c3ccccc3n2)cc1 (centres undefined)	21µM*	23µM*	16µM*	-96*	?	-11%
CCOC(=O)CSc1nc2c(sc3cccc(F)c32)c(=O)n1Cc1ccc(OC)cc1	.	-1%	-13%	.	.	.
COc1ccccc1NC(=O)Cc1nnc(SCC(=O)Nc2ccccc2F)n1C	5%	16µM*	?	14	-1%	0%
CCn1c(=O)c(C(=O)Nc2ccccc2C)c(O)c2ccccc21	4%	?	23µM*	16	-29%	.
CCN(CC)C(=O)c1cccc(-c2csc(C(O)c3cccc(Cl)c3)n2)c1 (centres undefined)	?	?	16µM*	-24	?	.
COc1cccc(OCCNC(=O)CSc2ccc(C(F)(F)F)cc2[N+](=O)[O-])c1	2%	15µM*	15µM*	26	3%	1%
Cc1ccc(S(=O)(=O)N(C)CC(=O)Nc2nc3ccccc3s2)cc1	-2%	16µM*	21µM*	10	-21%	-2%
O=c1c2oc3ccccc3c2n(Cc2ccccc2)c(=O)n1Cc1ccco1	.	-21%	-21%	.	.	.
COC(=O)c1c(-c2ccc(Cl)cc2)noc1N1CCN(c2cccc(OC)c2)CC1	.	16µM*	5.8µM*	.	.	.
Cc1cccc(C)c1-n1nnnc1C(c1ccnc2ccccc12)N1CCN(CC(=O)NC(C)C)CC1 (centres undefined)	12%	-13%	-27%	39	?	.
O=C1C2C3C=CC(C4CC34)C2C(=O)N1/N=C/c1ccc(-c2ccc([N+](=O)[O-])cc2)o1 (centres undefined)	-1%	?	?	0	-6%	-2%
SMILES	HT1080-NT tox	DT40 TDP1 CPT	TDP1 cell noCPT	IL1B secr inh	HT1080 IDH1KD tx	uPA generation
COc1cc(/C=C2\C(=O)ON=C2c2ccccc2)cc(Br)c1O	16µM*	6.5µM*	10µM*	-29	?	1%
O=C(N[C@H]1CC[C@H](CCNC(=O)C2CC2)O[C@@H]1CO)c1ccccn1	15%	-4%	-2%	16	8%	.
COc1ccc(C2=NN(CC(=O)NCCCN(C)c3ccccc3)C(=O)CC2)cc1	.	?	15µM*	.	.	.
O=C(NCCc1ccc(Cl)cc1)C(=O)NCC(c1ccco1)S(=O)(=O)c1ccccc1 (centres undefined)	.	-10%	-9%	.	.	.
COc1cccc(C2(C)NC(=O)N(CC(=O)Nc3ccc(N4CCOCC4)cc3)C2=O)c1 (centres undefined)	6%	-25%	-5%	4	11%	10%
COc1ccc(OC)c(/C=C/C(=O)Nc2ccc3c(c2)CCC3)c1	-2%	?	?	-5	-9%	10%
CCOC(=O)C1CCCN(c2ncnc3c2oc2ccccc23)C1 (centres undefined)	-14%	?	13µM*	53	-11%	-5%
O=C(Nc1cc(Sc2ccccn2)cc([N+](=O)[O-])c1)c1ccc(Cl)cc1	?	?	23µM*	-66*	?	-14%
Cc1cc(C(=O)COc2ccc(F)cc2Br)c(C)n1C	5%	-12%	-12%	?	0%	2%
CCOC(=O)c1ccccc1NC(=O)c1cc(S(=O)(=O)N2CCOCC2)ccc1F	-11%	?	?	-54*	0%	-10%
CC1(C)CC(=O)C2=C(C1)OC(N)=C(C#N)C2c1cn(-c2ccccc2)nc1-c1ccccc1 (centres undefined)	15µM*	?	?	-54*	?	-2%
Cc1ccc(C(=O)N/C(=C\c2ccc(Cl)cc2)C(=O)NCCN2CCOCC2)cc1	-12%	3%	1%	-28	-3%	-5%
CCn1ncc(/C=N\NC(=O)c2csc3ccccc23)c1C	?	2.6µM*	4.6µM*	19	5.2µM*	-10%
CN(C)CCC(=O)c1ccc(F)cc1	1%	5.2µM*	4.6µM*	-12	-1%	-1%
CN(Cc1ccccc1)C(=O)C1CCN(S(=O)(=O)c2cc([N+](=O)[O-])ccc2Cl)CC1	2%	?	23µM*	?	-5%	-16%
COc1ccccc1NS(=O)(=O)c1ccc(C(=O)NCc2ccc(S(N)(=O)=O)cc2)cc1	-9%	?	15µM*	9	1%	1%
C#CC1(NC(=O)NCCCC)CCCCC1	2%	-5%	2%	13	0%	1%
Cc1cccc(C)c1-n1nnnc1C(c1cc2ccccc2o1)N1CCN(C/C=C/c2ccccc2)CC1 (centres undefined)	?	18µM*	23µM*	-11	?	.
CCCCN(C(=O)CCC(=O)Nc1cc(C)on1)C(C(=O)NC1CCCC1)c1ccc(F)cc1 (centres undefined)	-15%	-107%	-98%	-77*	-20%	2%
CCCCNCCOc1ccccc1-c1ccccc1	-9%	?	?	-60*	-13%	0%
